These results are taken from PubChem BioAssay (NCATS).

Assay [1] in a line: Validation of Assay for Modulators of Lamin A Splicing (AID 1459; active means well fitted curve in the direction sought with a large enough effect in the signal ratio; the % refers to the signal ratio;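 further: cells exposed to compound for two days before reading; ratio rise marks activators and ratio drop marks inhibitors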). Summed up: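 Splicing correction is reported by an EGFP-containing lamin A minigene in stably transfected S3 HeLa cells, while DsRed2 controls for viability and nonspecific signal. Cells are exposed to compounds for 48 hrs before the GFP over RFP ratio is taken.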
Assay [2] deals with DNA repair nuclease/redox regulator APEX1 (Homo sapiens) (UniProt P27695). Nature of the assay: qHTS Validation Assay for Inhibitors of the Human Apurinic/apyrimidinic Endonuclease 1 (APE1) (AID 1705;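 further: TAMRA fluorescence gain over two minutes as APE1 cuts a quenched THF abasic duplex; series mostly up to about 57 µM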). The method, boiled down: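 Endonuclease activity of human APE1 is followed as dequenching when the enzyme incises a tetrahydrofuran abasic site in a short duplex labelled 5'-TAMRA/3'-BHQ-2 (50 nM final), after 15 min enzyme–compound preincubation at room temperature.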

Assay [3] in a line: Counterscreen for APE1 Inhibitors: Fluorescent Dye Displacement Validation Assay (AID 1707). The method, boiled down:
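Assay buffer: Tris-HCl pH7.5 with 50mM NaCl, 2 mM MgCl2, 0.01% Tween-20. Dye 250 nM, duplex 50 nM final. Readout: decrease in ThO endpoint fluorescence, 480 nm excitation, 540 nm emission.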
(A counterscreen serves to expose hits that act by an unwanted route or on another target.)

Assay [4] has as its target Endonuclease 4 (Escherichia coli (strain K12)) (UniProt P0A6C1). Nature of the assay: Counterscreen for APE1 Inhibitors: qHTS Validation Assay for Inhibitors of Endonuclease IV (AID 1708). Summed up: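 E. coli EndoIV at 2 nM final, preincubated 15 min at room temperature with compound, then 50 nM TAMRA/BHQ-2 THF abasic-site duplex added. Buffer: 50 mM Tris-HCl pH 7.5, 50 mM NaCl, 2 mM MgCl2, 1 mM DTT, 0.01% Tween-20. Kinetic fluorescence increase, third minus first read.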

Assay [5] in a line: qHTS for differential inhibitors of proliferation of Plasmodium falciparum line GB4 (AID 1816).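 Further: parasite growth measured after 72 h incubation.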 Further: potency means the concentration at half of the fitted maximal effect. To be noted: Potency: Plasmodium falciparum GB4 proliferation inhibition.
A short description of assay [6]: qHTS for differential inhibitors of proliferation of Plasmodium falciparum line 7G8 (AID 1815).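 Further: parasite growth measured after three days of incubation.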 Further: potency means the concentration at half of the fitted maximal effect. For orientation: Quantitative high-throughput screening tests each substance at several concentrations.
The nature of assay [7]: qHTS for differential inhibitors of proliferation of Plasmodium falciparum line 3D7 (AID 1876). Further: potency means the concentration at half of the fitted maximal effect.
The target of assay [8] is Alpha-galactosidase A (Homo sapiens) (UniProt P06280). As to the kind of experiment: Counterscreen for Glucocerebrosidase Inhibitors: qHTS Assay for Human alpha-Galactosidase at pH 4.5 (AID 992). Summed up: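 Concentration-response curves (0.7 nM to 77 uM final) were modeled with the Hill equation to give AC50. Reactions: 2 nM enzyme, 80 uM fluorogenic alpha-galactoside, pH 4.5 citric acid buffer, 20 min, room temperature.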

Assay [9] deals with alpha-glucosidase (Oryza sativa, rice) (UniProt Q653V4). Nature of the assay: Counterscreen for Glucocerebrosidase Inhibitors: qHTS Assay for Rice alpha-Glucosidase at pH 5.0 (AID 997). Summed up: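 Rice alpha-glucosidase (4 nM final) with 400 uM 4-methylumbelliferyl-alpha-D-glucopyranoside in citrate buffer pH 5.0, 20 min at room temperature, stopped at pH 10; fluorescence 365/440 nm, compounds 0.7 nM–77 uM, AC50 from Hill fits.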

Assay [10] is described as follows: Cell Viability - LYMP2-012 (AID 982).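 Further: cellular ATP by luciferase luminescence where a drop means cytotoxicity; cells exposed to compound for one day before reading; nearly all actives have a fitted effect of over 55% in size.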
Assay [11] can be described thus: Cell Viability - LYMP2-014 (AID 983). Further: series mostly up to about 92 µM; nearly all actives have a fitted effect of over 50% in size. Summed up: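 Luminescent ATP signal (CellTiter-Glo, 30 min at room temperature) serves as the viability read-out after 24 hr compound exposure at 37 C. Cells were seeded at 2500 per well and settled 5 hr beforehand.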
The nature of assay [12]: Cell Viability - LYMP2-016 (AID 984).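 Further: cells exposed to compound for 24 hours at 37 °C; nearly all actives have a fitted effect of over 55% in size.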 Summed up:
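Acute toxicity in a Coriell human lymphoblastoid line is scored as loss of intracellular ATP over 24 h of treatment in complete medium. CellTiter-Glo signal is fitted across concentrations with the Hill equation to give AC50.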

A short description of assay [13]: Cell Viability - LYMP2-018 (AID 985). Further: nearly all actives have a fitted effect of over 50% in size. The method, boiled down:
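Luminescent ATP signal (CellTiter-Glo, read after 30 min at room temperature) reports viable cells after 24 hr compound treatment at 37 C. Concentration-response data were fitted to the standard Hill equation for AC50.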

Assay [14] can be described thus: Cell Viability - LYMP2-020 (AID 986). Further: series mostly up to about 92 µM; nearly all actives have a fitted effect of over 55% in size. Summed up: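 Luminescent ATP signal (CellTiter-Glo, 30 min at room temperature) is the read-out after 24 h compound treatment of lymphoblastoid cells at 37 C. AC50 values come from Hill-equation fits across concentrations.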
Assay [15] is described as follows: Cell Viability - LYMP2-022 (AID 987). Further: nearly all actives have a fitted effect of over 55% in size. The method, boiled down:
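qHTS: human lymphoblastoid cells 2500/well; 5 hr 37 C; cpd added; 24 hr 37 C; CellTiter-Glo, 30 min RT; luminescence. AC50 via Hill fit; tetraoctylammonium bromide positive ctrl.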

Assay [16] can be described thus: Cell Viability - LYMP2-024 (AID 988). Further: nearly all actives have a fitted effect of over 60% in size. Summed up: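 Steps: seed 2500 cells/well, 5 hr 37 C; add compound, 24 hr 37 C; add CellTiter-Glo, 30 min room temperature; read luminescence. AC50 derived by Hill modelling of concentration-dependent ATP loss.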
Assay [17] is described as follows: Cell Viability - LYMP2-026 (AID 989). Further: nearly all actives have a fitted effect of over 50% in size. Summed up: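 Luminescent ATP signal (CellTiter-Glo, 30 min room temperature) measures viable lymphoblastoid cells after 24 hr compound treatment at 37 C. Decreased ATP reflects acute toxicity; AC50 values come from Hill-equation modeling.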
Assay [18] can be described thus: Cell Viability - LYMP1-002 - Assay at 24 hr (AID 993). The method, boiled down: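 Cells plated 2500/well, 5 hr 37 C; compounds added, 24 hr 37 C; CellTiter-Glo added, 30 min RT; luminescence read. Tetraoctylammonium bromide positive control. Hill-equation AC50.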
Assay [19] in a line: Cell Viability - LYMP1-002 - Assay at 40 hr (AID 994). Further: nearly all actives have a fitted effect of over 60% in size. The method, boiled down:
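Luminescent ATP signal served as the viability readout, with decreases taken as toxicity. Cells were treated with compounds across a concentration range for 40 hours at 37 C, and AC50 values came from standard Hill modeling.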

Molecules are shown by their SMILES. Records with an inconclusive call do not appear. Active and inactive are the calls of the source. Unless noted, the call rests on the fitted dose curve; in most records, active means well fitted curve in the direction sought with a large enough effect; inconclusive means small, poorly fitted or top-dose-only effect, or another doubt; inactive means no such curve, though single readings can be large; an effect the other way counts as inactive or inconclusive.

DNA repair nuclease/redox regulator APEX1 (Homo sapiens), sequence (P27695 whole entry, looked up): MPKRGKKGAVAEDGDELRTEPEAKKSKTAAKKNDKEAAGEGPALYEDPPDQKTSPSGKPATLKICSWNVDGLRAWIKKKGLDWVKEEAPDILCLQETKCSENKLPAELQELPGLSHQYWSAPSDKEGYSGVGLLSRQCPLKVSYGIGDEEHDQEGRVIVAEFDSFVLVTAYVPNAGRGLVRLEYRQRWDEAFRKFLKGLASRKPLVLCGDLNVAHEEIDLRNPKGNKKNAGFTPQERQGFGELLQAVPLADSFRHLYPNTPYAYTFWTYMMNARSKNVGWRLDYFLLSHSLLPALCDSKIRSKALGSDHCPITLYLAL
Alpha-galactosidase A (Homo sapiens), sequence (P06280 whole entry, looked up): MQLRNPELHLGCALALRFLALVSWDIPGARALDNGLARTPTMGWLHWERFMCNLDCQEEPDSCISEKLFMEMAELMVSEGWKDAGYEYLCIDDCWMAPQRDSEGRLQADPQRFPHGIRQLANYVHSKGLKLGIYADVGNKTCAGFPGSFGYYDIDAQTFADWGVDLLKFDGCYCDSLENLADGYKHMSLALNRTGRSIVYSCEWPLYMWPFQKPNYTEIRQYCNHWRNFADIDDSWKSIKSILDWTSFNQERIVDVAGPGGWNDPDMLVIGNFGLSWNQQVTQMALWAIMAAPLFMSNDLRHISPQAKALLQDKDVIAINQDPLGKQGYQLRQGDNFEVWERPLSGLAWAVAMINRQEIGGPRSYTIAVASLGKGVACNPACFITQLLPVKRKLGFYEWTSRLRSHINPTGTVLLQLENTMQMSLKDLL

For `COC(=O)C(C)(N)Cc1ccc(O)cc1` (centres undefined), in assay [1], the result was inactive. In addition, the Potency result in [2], in assay [3] and in assay [4] was “inactive” in each case. Further, the Potency in assay [5] was 14.1 µM (active).
Consider `NCC(O)(CS(=O)(=O)O)c1ccc(Cl)cc1` (centres undefined), for which the compound was classed as inactive in assay [1]. The Potency result in assay [2], in assay [3], in assay [6], in [5] and in [7] was “inactive” in each case.
In the case of `O=C1C2C=CC=CC2=NC(=S)N1CCN1CCC(=C(c2ccc(F)cc2)c2ccc(F)cc2)CC1` (centres undefined), the compound was classed as inactive in [1]. Further, the Potency entry in assay [2] and in assay [3] was “inactive” each time. Also, the Potency in assay [6] was 8.91 µM (active).
Consider `Cc1nc2c(OCc3ccccc3)cccn2c1CC#N`, for which the result in assay [8], in assay [9] and in assay [1] was inactive. The Potency entry in assay [2], in [3], in assay [4], in assay [6], in assay [5] and in assay [7] was “inactive” throughout.
As to `O=S(=O)(c1cccc2c(Cl)cccc12)N1CCCNCC1`, the call in assay [8], in assay [9] and in [1] was inactive. Further, the Potency entry in assay [2] and in [3] was “inactive” each time. In addition, the Potency is 5.01 µM (active) in assay [6], 3.16 µM (active) in assay [5] and 14.1 µM (active) in assay [7].
For `CC(=O)C(C)=O`, the outcome in assay [10], in [11], in assay [12], in [13], in assay [14] and in [15] was inactive. Also, the compound was classed as inactive in assay [16], in assay [17], in assay [8], in [18], in assay [19] and in assay [9]. The result in assay [1] was inactive. Besides, the Potency result in [2], in assay [3], in assay [6], in [5] and in [7] was “inactive” each time.
Take `COC(=O)C(N)Cc1ccc(Cl)cc1` (centres undefined): in [1], the compound was classed as inactive. In addition, the Potency result in assay [3], in [6], in assay [5] and in assay [7] was “inactive” in each case.
For the compound `O=C1NC(=O)c2cc(Nc3ccccc3)c(Nc3ccccc3)cc21`, the call in assay [8], in assay [9] and in assay [1] was inactive. Moreover, the Potency entry in [2] and in assay [3] was “inactive” in each case. Besides, the results for the Potency in assay [6], in [5] and in assay [7] were 8.91 µM (active), 10 µM (active) and 12.6 µM (active), respectively.
For the compound `NC1CCN(O)C1=O` (centres undefined), the call in [1] was inactive. The Potency result in assay [3], in assay [6], in assay [5] and in assay [7] was “inactive” each time.
In the case of `Cn1cc(C(F)(F)F)nc1-c1ccc(OCC(O)CNCCOc2ccc(O)c(C(N)=O)c2)cc1` (centres undefined), the compound was classed as inactive in assay [1]. Also, the Potency result in [2] and in assay [3] was “inactive” in each case. The Potency in assay [6] is 12.6 µM (active); in assay [5], 12.6 µM (active); in assay [7] it was 2.82 µM (active).
On to `CNc1ncnc2c1ncn2[C@H]1C[C@H](OP(=O)(O)O)[C@@H](COP(=O)(O)O)O1`, for which, in [1], the outcome was inactive. Besides, the Potency result in assay [3], in assay [6], in assay [5] and in assay [7] was “inactive” in each case.
Take `CCCCCCN(CCCCCC)C(=O)Cc1c(-c2ccc(F)cc2)[nH]c2ccccc12`: the compound was classed as inactive in assay [8], in assay [9] and in assay [1]. The Potency result in assay [3] and in [4] was “inactive” throughout. For the same compound, the figures for the Potency in [6], in [5] and in assay [7] were 5.01 µM (active), 3.98 µM (active) and 5.01 µM (active), respectively.
Consider `Cn1cc(C(=O)OCC2CCN(CCNS(C)(=O)=O)CC2)c2ccccc21`, for which the compound was classed as inactive in assay [8], in assay [9] and in assay [1]. The Potency result in assay [2] and in assay [3] was “inactive” each time. In assay [6], the Potency was 10 µM (active).
For the compound `COc1ccccc1N1CCN(CCCCN2C(=O)c3ccccc3C2=O)CC1`, the call in [8], in assay [9] and in assay [1] was inactive. For the same compound, the Potency entry in assay [3] and in [6] was “inactive” throughout. The Potency in assay [7] is 12.6 µM (active).
As for `Cn1ccnc1`, the outcome in [8], in [9] and in [1] was inactive. The Potency result in assay [2], in [3], in assay [6], in [5] and in assay [7] was “inactive” each time.
`CCOC(=O)C12CC1/C(=N/O)c1ccccc1O2` (centres undefined): in assay [1], the outcome was inactive. The Potency result in assay [3], in assay [4], in [6], in [5] and in assay [7] was “inactive” each time.
Turning to `CC1=C(C(=O)O)N2C(=O)[C@@H](NC(=O)C(N)C3=CCC=CC3)[C@H]2SC1` (some centres undefined), the call in assay [1] was inactive. For the same compound, the Potency entry in assay [3], in [4], in [6], in [5] and in assay [7] was “inactive” throughout.
Turning to `COc1cc(N)c(Cl)cc1C(=O)OCCN1CCCCC1`, the outcome in assay [8], in assay [9] and in [1] was inactive. Besides, the Potency entry in assay [2], in assay [3] and in [7] was “inactive” in each case.
Regarding `CCCOC(=O)c1c(-c2ccccc2)nc(CC)c(C(=O)SCC)c1CCC`, the outcome in assay [8], in assay [9] and in [1] was inactive. Moreover, the Potency entry in assay [3] and in assay [4] was “inactive” throughout. For the same compound, the values for the Potency in [6] and in assay [5] were 12.6 µM (active) and 11.2 µM (active), respectively.
In the case of `COc1cc2c(CCNC(C)=O)c[nH]c2cc1O`, the call in assay [8], in assay [9] and in assay [1] was inactive. Further, the Potency result in [3], in assay [4], in [6] and in [7] was “inactive” in each case.
For the compound `COC(=O)[C@H](NC(=O)c1cc(-c2ccccc2)nc2ccccc12)c1ccccc1`, the result in assay [8], in [9] and in assay [1] was inactive. Further, the Potency result in assay [2], in [3] and in [7] was “inactive” throughout. Moreover, in [6], the Potency was 11.2 µM (active).
Consider `CC(N)(C(=O)O)c1ccc(C(=O)O)cc1` (centres undefined), for which, in assay [1], the outcome was inactive. Further, the Potency entry in assay [2], in [3], in assay [6], in assay [5] and in assay [7] was “inactive” throughout.
For the compound `CCN(c1nc(N)c(C(=O)N=C(N)N)nc1Cl)C(C)C`, the compound was classed as inactive in assay [8], in assay [9] and in [1]. Further, in [3], the Potency result was “inactive”. For the same compound, the Potency was 11.2 µM (active) in assay [6], 7.94 µM (active) in assay [5] and 10 µM (active) in assay [7].
For the compound `Cc1ccc2c(c1)C(N1CCN(C)CC1)=Nc1cccnc1N2`, the outcome in assay [8], in [9] and in assay [1] was inactive. Also, the Potency result in assay [2] and in assay [3] was “inactive” throughout.
Take `COc1cc(C(O)C(=O)O)ccc1O` (centres undefined): in assay [1], the result was inactive. Also, the Potency entry in assay [2], in assay [3], in assay [6], in assay [5] and in assay [7] was “inactive” each time.
Consider `COc1cccc(OC)c1OCCNCC1CSc2ccccc2O1` (centres undefined), for which, in [1], the compound was called inactive. Further, the Potency entry in assay [3] was “inactive”. The values for the Potency in assay [6] and in assay [5] were 7.94 µM (active) and 4.47 µM (active), respectively.
